The list is not random: actives were taken first. Their share in the collection is about 19%.
TDP1 cell noCPT = qHTS for Inhibitors of human tyrosyl-DNA phosphodiesterase 1 (TDP1): qHTS in cells in absence of CPT. DT40 Tdp1-/- hTDP1 cells, no CPT, ATP luminescence, 48 h. Potency, µM (highest dose often 46.2 µM), for the others: at the highest dose activity change, negative = growth inhibition, usual class: inhibitors. 15% of 420,000 active. AID 686978, 2013; further: potency means the concentration at half of the fitted maximal effect; nearly all actives have a fitted effect of over 55% in size
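A cellular qHTS used chicken DT40 cells lacking endogenous Tdp1 but carrying stably transfected human TDP1. Compounds were applied without camptothecin, and cell growth kinetics were judged by ATP-dependent luminescence after ≥48 hr.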
HT1080 IDH1KD tx = toxicity to HT-1080 IDH1 knockdown cells (counter line); AID 686971; Potency, µM (highest dose often 46.1 µM), for inactives: at the highest dose activity, negative = toxicity, most hits filed as cytotoxic; 2% of 360,000 active; HT-1080 IDH1 knockdown viability, ATP luminescence, 48 h;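 further: potency means the concentration at half of the fitted maximal effect; 0% = DMSO wells and -100% = cell-free medium wells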
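In this qHTS, HT-1080 cells depleted of IDH1 are exposed for 48 h at 37 °C to compound titrations. Toxicity is scored from CellTiter-Glo luminescence, with DMSO as full viability and medium alone as none.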
HT1080-NT tox = kills 2HG-producing HT-1080-NT fibrosarcoma cells. 1.6% of 360,000 active. HT-1080-NT fibrosarcoma viability, CellTiter-Glo ATP luminescence, 48 h. Potency, µM (highest dose often 46.1 µM), without a hit: at the highest dose activity, negative = less viability, hits mostly cytotoxic;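 further: NT is the 2HG producing partner of a matched IDH1 knockdown line; potency means the concentration at half of the fitted maximal effect; 0% = DMSO-treated cells and -100% = media-only wells without cells; nearly all actives have a fitted effect of over 55% in size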
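Luminescent CellTiter-Glo readout after 48 hours of compound exposure at 37 degrees C defined viability of HT-1080-NT cells. Activity was normalized to DMSO wells and cell-free media wells; concentration-response curves were fitted and assigned curve classes.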
DT40 TDP1 CPT = growth inhibition of DT40 Tdp1-/-;hTDP1 cells with camptothecin (screen for TDP1 inhibitors); chicken DT40 Tdp1-/-;hTDP1 cells + 20 nM CPT, ATP luminescence, 48 h; Potency, µM (titrated, usually from 46.2 µM), without a hit: at the highest dose activity change, negative = growth inhibition, usual class: inhibitors; 12% of 420,000 active; AID 686979; further: potency means the concentration at half of the fitted maximal effect; nearly all actives have a fitted effect of over 55% in size
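Chicken DT40 Tdp1-/- cells stably complemented with human TDP1 were seeded at 400 cells/well in medium containing 20 nM camptothecin, exposed to pin-transferred compounds, and grown at 37 °C for at least 48 hr. Viability was read as ATP luminescence.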
IL-1B inflam inh = blocks inflammasome-driven IL-1 beta release; THP-1 LPS/ATP IL-1B secretion, AlphaLISA, 16 h; stronger effect = lower value; activity change, % at 57.5 µM; 4.7% of 360,000 active; in the data active means activity change below about -50%; inconclusive means mostly about -30% to -49%
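Secreted IL-1B measured by AlphaLISA bead assay after 16 h compound exposure of THP-1 cells; compounds (final up to 57.5 uM) added 1 h before LPS (250 ng/mL) and ATP (1.25 mM) stimulation; lower signal means less secretion.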
ELG1 repair inh = ELG1-dependent DNA repair inhibition | HEK293T ELG1-luciferase reporter, luminescence, 16 h; DNA damage induced by 5-fluorouridine | Potency, µM (titrated, usually from 46.1 µM), inactives show at the highest dose activity change, negative = inhibition, most hits filed as inhibitors | 2.3% of 330,000 active | AID 504467; further: potency means the concentration at half of the fitted maximal effect; nearly all actives have a fitted effect of over 55% in size
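In this reporter screen, reduction of luminescence relative to DMSO vehicle indicated activity. Compounds and 5-fluorouridine were added together to 2,000 cells per well, incubated for 16 hr at 37 °C, then developed with ONE-Glo.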
Starred values were filed as active, the others as inactive; ? = inconclusive; nt = no result given; [ ] = remark or other dose. Unless noted, the call rests on the fitted dose curve; in most records, active means well fitted curve in the direction sought with a large enough effect; inconclusive means small, poorly fitted or top-dose-only effect, or another doubt; inactive means no such curve, though single readings can be large; an effect the other way counts as inactive or inconclusive. Unless noted, on the % scale 0 is the no-effect control and ±100 the full control effect.

SMILES	TDP1 cell noCPT	HT1080 IDH1KD tx	HT1080-NT tox	DT40 TDP1 CPT	IL-1B inflam inh	ELG1 repair inh
CCCCC(=O)N/N=C/c1ccc(-c2ccc([N+](=O)[O-])cc2)o1	16.4µM*	-4.7%	-9.1%	?	-21.0	5.8%
CCN1CSC(=S)N(Cc2ccccc2)C1	4.61µM*	1.0%	-9.1%	2.59µM*	-100.2*	-0.6%
Cc1ccc(C)c(-n2cc(CNCCCn3cccn3)c(-c3ccccc3)n2)c1	20.6µM*	?	20.6µM*	23.1µM*	?	-8.0%
O=C(NCc1nc2ccccc2[nH]1)C1=C[C@H](c2coc3ccccc3c2=O)C[C@H](OCCCCO)O1	?	-0.9%	0.0%	20.6µM*	-26.2	nt
Cc1ccc(OCc2cc(C(=O)NCCc3cccnc3)no2)cc1C	?	?	?	?	10.2	?
CC(C)Cc1nn2c(=O)cc(COC(=O)c3cccc(NC(=O)c4cccs4)c3)nc2s1	8.2µM*	nt	nt	?	nt	nt
O=[N+]([O-])c1ccc(O)c(/C=N\N=C2c3ccccc3-c3ccccc32)c1	11.6µM*	-7.2%	-16.7%	23.1µM*	-23.5	?
CSc1nc(N2CCOCC2)nc2ccc(C)cc12	?	6.3%	13.7%	?	-14.8	?
CCC(=O)N1CCc2cc(S(=O)(=O)NCc3ccc(C)cc3)ccc21	18.4µM*	nt	nt	23.1µM*	nt	nt
CCCCN(C(=O)c1ccc(S(=O)(=O)N(C)c2ccccc2)cc1)c1c(N)n(CCC)c(=O)[nH]c1=O	-19.1%	-6.1%	0.6%	-16.3%	-2.6	nt
CC(C)Sc1nc(SCC(=O)O)c2c3c(sc2n1)COC(C)(C)C3	2.9%	-25.4%	-3.0%	-28.7%	15.6	?
O=C(N/N=C/C=C/c1ccccc1[N+](=O)[O-])c1cc(-c2ccccc2)n[nH]1	14.6µM*	-19.3%	-23.1%	16.4µM*	0.0	?
O=C(Nc1ccn(CCCNCC2CCCO2)c(=O)n1)OCc1ccccc1 (stereo unspecified)	-9.1%	6.8%	12.9%	-15.9%	-11.3	nt
CCOC(=O)N1CCN(S(=O)(=O)c2ccc(C(=O)NNc3nc4ccc(Cl)cc4s3)cc2)CC1	20.6µM*	?	?	20.6µM*	110.4	?
O=C(c1ccc(Br)o1)N1CCN(c2ccccc2F)CC1	?	28.7%	8.7%	6.8%	-21.0	4.3%
O=C(O)c1c(-c2ccccc2)cnc2ccccc12	4.0%	8.3%	4.5%	3.1%	25.0	nt
CCN1CSC(=S)N(Cc2ccc(OC)cc2)C1	4.61µM*	-2.3%	1.6%	5.17µM*	24.8	-19.1%
Cc1nn(Cc2ccc(Cl)c(Cl)c2)c(C)c1NC(=O)c1cc(-c2ccc3c(c2)OCO3)on1	20.6µM*	?	?	18.4µM*	-13.0	?
CC(=Nc1ccc(O)cc1)c1sc2ccccc2c1O	13µM*	-20.8%	-10.5%	14.6µM*	-4.8	?
O=C(Oc1ccc(-c2cnc3ccccc3n2)cc1)c1ccc(Cl)c([N+](=O)[O-])c1	?	8.7%	11.5%	-22.3%	9.4	?
CN(C)CCCOc1ccc(Cl)cc1Br	-19.1%	-15.7%	-14.5%	-24.3%	-11.2	0.0%
Cc1ccc(Cl)cc1N1CCN(C2CCCCC2NS(=O)(=O)c2ccccc2)CC1 (stereo unspecified)	18.4µM*	3.3%	-6.9%	16.4µM*	21.4	?
CC(C)(C)c1nnc2sc(SCC(=O)c3ccc(Cl)cc3)nn2c1=O	?	20.2%	16.1%	-23.7%	?	?
CN(CCCNC(=O)Cn1cccc1C(=O)c1ccccc1)C1CCCCC1	-2.0%	1.9%	-23.5%	-13.4%	0.0	-4.4%
CCOC(=O)CN1C2=NCCCN2c2ccccc21	1.8%	14.4%	26.3%	4.3%	-3.4	7.9%
SMILES	TDP1 cell noCPT	HT1080 IDH1KD tx	HT1080-NT tox	DT40 TDP1 CPT	IL-1B inflam inh	ELG1 repair inh
O=c1[nH]nc(CNc2ccc(O)cc2)c2ccccc12	20.6µM*	?	-16.9%	?	-101.4*	1.2%
CCOc1ccc2[nH]c3c(NCC(C)C)ncnc3c2c1	25.9µM*	-16.8%	-14.4%	?	?	?
COc1ccc(/C=C/CN2CCN(Cc3ccc(F)cc3)C(CCO)C2)cc1 (stereo unspecified)	29.1µM*	-8.1%	-15.6%	?	-54.6*	-0.2%
N#Cc1cccc(C(=O)C(=O)N2CCCN(Cc3ccc(F)cc3)CC2)c1	?	10.7%	9.6%	-11.4%	-16.2	nt
CCc1nc(N2CCN(C(=S)NCCCOC)CC2)c2c3c(sc2n1)CCCC3	16.4µM*	-6.1%	?	16.4µM*	?	?
CN(C)C(CNC(=O)c1cc(S(=O)(=O)N(C)c2ccccc2)ccc1Cl)c1cccs1 (stereo unspecified)	6.51µM*	-4.6%	-7.8%	5.8µM*	-1.7	-19.7%
CNC(=O)CN(c1ccc(Oc2ccccc2)cc1)S(=O)(=O)c1ccc(C)cc1	-3.9%	13.1%	9.2%	-1.1%	2.0	4.6%
COC(=O)C[C@H]1C[C@@H]2c3cc(NC(=O)NC4CCCC4)ccc3O[C@@H]2[C@@H](CO)O1	?	1.6%	-1.5%	2.5%	-21.5	nt
CCOC(=O)c1[nH]c(C)c(C(=O)OCC(=O)NCc2ccc(Cl)cc2)c1C	-17.3%	3.8%	11.1%	-14.5%	22.8	15.0%
ClCc1csc(-c2ccccc2Cl)n1	18.4µM*	-4.9%	-8.9%	11.6µM*	-3.2	-10.5%
O=C(Nc1ccc(OC(F)(F)F)cc1)c1cc(S(=O)(=O)N2CCCCC2)ccc1N1CCOCC1	?	-11.1%	-15.3%	?	-14.0	nt
OCCOCCn1c(C(CO)Nc2nc(-c3ccccc3Br)cs2)nc2ccccc21 (stereo unspecified)	-21.7%	0.7%	0.7%	?	6.9	nt
COc1ccc([C@H]2/C=C\CN(S(=O)(=O)/C=C/c3ccccc3)[C@@H](C)C(=O)N2Cc2ccc(F)cc2)cc1	20.6µM*	23.9%	0.0%	?	12.2	nt
COc1ccc(N2CCN(C(c3nnnn3CCc3ccccc3)C(C)C)CC2)cc1 (stereo unspecified)	18.4µM*	-2.8%	-4.4%	13µM*	-22.9	?
